Test results from PubChem BioAssay.
Active and inactive are the calls of the source.

Tests used:
[1] = A549 cell viability effects, profiling panel, calcein-AM fluorescence, 48 h, basal (AID 1162); conditions: higher = more signal
[2] = adipocyte viability effects, profiling panel, cell-based, 3T3-L1 adipocytes, calcein-AM fluorescence, 48 h, basal (AID 1163); conditions: 3T3-L1 adipocytes viability, higher = more signal
[3] = HepG2 cell viability effects, profiling panel, calcein-AM fluorescence, 48 h, basal (AID 1164); conditions: higher = more signal
[4] = MM1S cell viability effects, profiling panel, calcein-AM fluorescence, 48 h, basal (AID 1165); conditions: higher = more signal;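 also: viability of MM1S multiple myeloma cells under basal unstimulated conditions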
[5] = basal RPMI8226 viability, no added stimulus, profiling panel, cell-based, calcein-AM fluorescence, 48 h, PK04 Diversity Set (AID 1166); conditions: RPMI8226 myeloma viability, higher = more signal;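 also: cells grown under basal conditions without added stimulus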
[6] = basal HepG2 mitochondrial membrane potential changes, profiling panel, cell-based, JC-1 fluorescence, 24 h, 100 nL compound (AID 1167); conditions: higher = more signal
[7] = basal 3T3-L1 adipocyte mitochondrial potential changes, profiling panel, cell-based, JC-1 fluorescence, 3T3-L1 adipocytes, 24 h, 100 nL compound (AID 1168); conditions: JC-1 mitochondrial fluorescence, higher = more signal, called active from +8 up or from −8 down
[8] = basal RPMI8226 mitochondrial membrane potential changes, profiling panel, cell-based, JC-1 fluorescence, 24 h, 100 nL compound (AID 1169); conditions: RPMI8226 myeloma, JC-1 mitochondrial potential fluorescence, higher = more signal
[9] = basal MM1S mitochondrial membrane potential changes, profiling panel, cell-based, JC-1 fluorescence, 24 h, 100 nL compound (AID 1170); conditions: higher = more signal
[10] = A549 lung cancer cell viability effects, profiling panel, resazurin fluorescence, 24 h, PK04 Diversity Set (AID 1171); conditions: higher = more signal, called active from +8 up or from −8 down
Also: test concentration not given here.

| SMILES | z-score [1] | z-score [2] | z-score [3] | z-score [4] | z-score [5] | z-score [6] | z-score [7] | z-score [8] | z-score [9] | z-score [10] |
| --- | --- | --- | --- | --- | --- | --- | --- | --- | --- | --- |
| COC(=O)C=C(CC(O)c1cccc(Cl)c1)OC (stereo not given) | 0.409 | 0.0036 | 1.01 | 0.892 | -0.221 | 0.456 | 0.705 (inactive) | -0.738 | -1.36 | -0.34 (inactive) |
| COC(=O)c1c(CC[C@@H](CO)NC(=O)N[C@H](Cn2cc(Cc3ccccc3)nn2)C(C)C)oc(C(C)=O)c1C(=O)OC | -0.138 | 1.62 | 0.141 | 0.486 | -0.298 | -0.0757 | 1.58 (inactive) | 0.4 | 0.492 | -0.896 (inactive) |
| Cc1ccc(C(C)CC(O)C2C=CC3C(=O)N(C)C(=O)C3N2NC(=O)OC(C)(C)C)o1 (stereo not given) | 0.987 | -0.515 | 0.917 | -0.193 | -0.883 | -0.768 | -0.632 (inactive) | -0.876 | -0.357 | 0.543 (inactive) |
| COCCOC(=O)N1C(=O)[C@@]2(c3cc(C#CC4(O)CCCCCC4)ccc31)[C@H](c1ccc(O)cc1)N1[C@H](c3ccccc3)[C@H](c3ccccc3)OC(=O)[C@H]1[C@@H]2C(=O)Nc1nc2ccccc2s1 | 0.3 | 0.974 | 0.702 | -1.55 | -1.47 | -2.78 | -1.11 (inactive) | -0.876 | 0.18 | -0.006 (inactive) |
| COc1ccc(NN2C(C(O)c3ccc([N+](=O)[O-])cc3)C=CC3C(=O)N(C4CCCCC4)C(=O)C32)cc1 (stereo not given) | 0.0649 | -1.33 | 0.52 | 0.538 | -0.465 | -0.0181 | 0.369 (inactive) | 0.919 | -1.71 | 1.01 (inactive) |
| COCCOC(=O)N1C(=O)[C@@]2(c3cc(C#CCCO)ccc31)[C@H](C(=O)N1CCc3cc(OC)c(OC)cc3C1)[C@H]1C(=O)O[C@H](c3ccccc3)[C@H](c3ccccc3)N1[C@@H]2c1ccc(O)cc1 | -0.235 | 0.0133 | 2.58 | 0.587 | 0.245 | -0.404 | 0.0353 (inactive) | -0.385 | -0.546 | -0.689 (inactive) |
| NC(=O)[C@@H]1[C@H]2C(=O)O[C@H](c3ccccc3)[C@H](c3ccccc3)N2[C@H](c2ccc(O)cc2)[C@@]12C(=O)Nc1ccc(C#CC3(O)CCCCCC3)cc12 | 0.735 | -0.0487 | 0.338 | -1.44 | -0.482 | -0.717 | -0.928 (inactive) | -0.566 | -0.0259 | 0.399 (inactive) |
| O=C(O)[C@@]1(CCS(=O)(=O)c2ccccc2)COC(c2ccc(OCCCO)cc2)=N1 | 0.518 | -0.664 | -0.0551 | -1.69 | -0.658 | -1.13 | 0.148 (inactive) | 0.943 | -0.436 | 0.221 (inactive) |
| CN(C)CCCNC(=O)[C@@]1(C)c2ccccc2C(=O)N(Cc2cc(F)cc(C(F)(F)F)c2)[C@H]1c1ccc(CO)cc1 | 1.04 | -0.0121 | -0.746 | -1.29 | -0.167 | 0.845 | 0.235 (inactive) | 0.521 | -0.496 | 0.896 (inactive) |
| CC(C)(C)OC(=O)CC[C@]1(C(=O)O)N=C(c2ccc(OCCCO)cc2)O[C@H]1c1ccccc1N=[N+]=[N-] | 0.559 | -0.598 | 0.331 | -0.128 | -0.24 | -2.45 | 0.328 (inactive) | -0.506 | -0.589 | 0.0553 (inactive) |
| C#CCN(Cc1ccccc1Br)C(/C=C/c1ccccc1)CO (stereo not given) | -3.65 | -0.011 | -3.95 | -3.26 | -4.12 | -2.83 | 0.165 (inactive) | -1.2 | -1.21 | -0.411 (inactive) |
| C=C/C=C/[C@H]1C(=C)CN([C@@H](Cc2ccccc2)C(=O)OC)[C@@H]1[C@H](O)Cc1ccccc1 | -0.0859 | -0.178 | -0.0232 | -2.2 | -1.52 | -1.06 | -0.882 (inactive) | -0.317 | 0.165 | -0.138 (inactive) |
| COC(=O)C(CC#Cc1ccc2c(c1)[C@]1(C(=O)N2)[C@H](C(=O)O)[C@H]2C(=O)O[C@H](c3ccccc3)[C@H](c3ccccc3)N2[C@@H]1c1ccc(O)cc1)C(=O)OC | -0.389 | -0.405 | 0.0982 | -0.0724 | -0.263 | -2.08 | -0.269 (inactive) | -0.28 | -0.331 | 0.831 (inactive) |
| C=CCC(OC(C)=O)[C@@H]1[C@@H](N(Cc2ccc(-c3ccccc3)cc2)C(=O)Cc2ccc(F)cc2)c2cc(OCCCO)ccc2N1C(=O)c1ccc(-c2ccccc2)cc1 (stereo not given in full) | -0.861 | 0.779 | 1.87 | 0.784 | 1.16 | 3.77 | 1.54 (inactive) | -0.714 | -0.725 | 1.67 (inactive) |
| C=C(CCCC)C(=O)CC[C@H](OC(=O)c1cccnc1)c1ccccc1OCCO | 0.414 | 1.54 | -0.664 | -3.22 | -1.65 | 0.663 | -0.916 (inactive) | -0.587 | -0.491 | 1.1 (inactive) |
